These results are taken from PubChem BioAssay (NCI).

Common to all, as to test: NCI-60 one-dose screen, 48 h (100 = growth as untreated, 0 = no growth, -100 = all killed)
Common to all, as to conditions: 10 µM unless noted

For assay [1], the system named is NCI-H23 lung.
The test system of assay [2] is NCI-H226 lung.
In assay [3] the test system is NCI-H322M lung.
The subject of assay [4] is HOP-62 NSCLC.
The test system of assay [5] is NCI-H460 lung.
For assay [6], the system named is HOP-92 NSCLC.
Assay [7] relates to NCI-H522 lung.
Assay [8] deals with A549/ATCC NSCLC.
Assay [9] concerns 786-0 renal.
The subject of assay [10] is COLO 205 colon.
The subject of assay [11] is DU-145 prostate.
Assay [12] deals with K-562 leukemia.
Assay [13] concerns MALME-3M melanoma.
In assay [14] the test system is MDA-MB-231 breast.
The test system of assay [15] is RXF 393 renal.
The subject of assay [16] is SF-268 CNS.
Assay [17] concerns SF-295 CNS.
Assay [18] concerns SF-539 CNS.
Assay [19] has as its system UACC-257 melanoma.
In assay [20] the test system is M14 melanoma.

Compounds without any hit were thinned out: in the full panel of roughly 83,000, 20% have a hit.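 Method: cells in 96-well plates; compound added at one concentration; 48 h incubation; percent growth measured; values under 10 scored active.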 Unmarked numbers belong to inactive results. Activity calls are given as the source filed them.

Turning to `CC1(C)NC2=C(C(Nc3cccnc3)N1)C(c1ccc([N+](=O)[O-])cc1)C(C(=O)c1ccc(N=[N+]=[N-])cc1)O2` (stereo not given), the growth is 103% in assay [1]; 105% in assay [2]; 100% in [3]; 103% in assay [4]; 95.4% in [5]; 94% in [6]. For the same compound, the growth in assay [7] was 96.7%; in [8] it was 104%; in assay [9] it was 100%; in assay [10], 109%; in assay [11] it was 106%; in [12], 101%. Further, the growth in assay [13] was 99.2%; in assay [14] it was 102%; in assay [15], 112%; in [16], 101%; in [17], 104%; in assay [18], 102%. The growth in assay [19] and in assay [20] was 104% throughout.

In the case of `CC1(C)[C@@H](O)CC[C@]2(C)[C@H]3CC[C@@H]4[C@H]5[C@H](C(=O)/C=C/c6ccc(C(F)(F)F)cc6)CC[C@]5(CO)CC[C@@]4(C)[C@]3(C)CC[C@@H]12`, the growth was 56.9% in assay [1]; 30% in assay [2]; 80.7% in assay [3]; 97.4% in [4]; 65.4% in [5]; 66% in assay [6]. Also, the growth in assay [7] was 60.6%; in assay [8] it was 47.8%; in assay [9], 64.9%; in assay [10], 73.8%; in assay [11] it was 70.1%; in assay [12], 32.9%. Also, the growth is 8.37% (active) in [13]; 71.4% in [14]; 32.3% in assay [15]; 75.5% in [16]; 72.1% in assay [17]; 55.1% in assay [18]. Besides, the growth in [19] is 67.4%; in assay [20] it was 7.81% (active).

Turning to `CCN1CCN(C(=O)[C@]23CCC(C)(C)C[C@H]2C2=CC[C@@H]4[C@@]5(C)CC/C(=N/O)C(C)(C)[C@@H]5CC[C@@]4(C)[C@]2(C)CC3)CC1`, the growth in [1] is 69.7%; in assay [2], 66.5%; in assay [3] it was 86.1%; in [4], 76.9%; in assay [5], 72%; in assay [6], 52.7%. The growth in assay [7] is 45.2%; in assay [8], 74%; in [9] it was 57.5%; in assay [10], 87.9%; in assay [11], 86.4%; in [12], 58.8%. Further, the growth in assay [13] is 62.9%; in [14], 9.19% (active); in [15] it was 81.2%; in assay [16], 67.2%; in assay [17], 65.7%; in [18], 80.4%. Further, the growth in assay [19] is 80.4%; in assay [20] it was 65.6%.

With `CC(C)(C)n1cc(-c2ccnc(NCCCNS(=O)(=O)c3ccc(Cl)cc3)c2)c(-c2cccc(F)c2)n1`, the growth in [1] is 70.9%; in assay [2], 80.9%; in assay [3], 98.5%; in [4], 93%; in assay [5] it was 59.4%; in assay [6], 73.6%. Also, the growth in [7] is 84.2%; in assay [8] it was 61.9%; in [9], 71.4%; in [10], 43.4%; in [11] it was 87%; in [12], 24.8%. Moreover, the growth is 73.8% in [13]; 81.6% in assay [14]; 72% in assay [15]; 86.6% in [16]; 68.2% in assay [17]; 75% in assay [18]. The growth in assay [19] was 93.1%; in assay [20], 77.7%.

With `O=C(NCN1C(=O)c2cccc3cccc(c23)C1=O)N1CCC(Cc2ccccc2)CC1`, the growth was 93.9% in assay [1]; 96.7% in [2]; 105% in assay [3]; 94% in [4]; 103% in assay [5]; 70% in [6]. Also, the growth was 77.9% in assay [7]; 89.8% in [8]; 102% in assay [9]; 97.5% in assay [10]; 106% in assay [11]; 90.2% in [12]. Moreover, the growth in assay [13] was 96.6%; in assay [14], 98.2%; in assay [15], 107%; in assay [16] it was 100%; in assay [17], 96.8%; in assay [18], 102%. Besides, the growth in [19] is 103%; in assay [20], 92.5%.

As to `Brc1cnc2[nH]cc(-c3nnc(-c4ccccc4)o3)c2c1`, the growth was 78.5% in [1]; 66.4% in assay [2]; 77.5% in assay [3]; 85.2% in assay [4]; 80.9% in assay [5]; 74.7% in assay [6]. The growth in assay [7] was 76.7%; in assay [8], 81.2%; in assay [9] it was 73.6%; in [10], 82.9%; in assay [11] it was 57.9%; in assay [12], 73.3%. In addition, the growth was 78.9% in assay [13]; 63% in assay [14]; 26.8% in [15]; 81.2% in assay [16]; 85.8% in assay [17]; 89.6% in assay [18]. Besides, the growth in [19] was 112%; in [20], 76.6%.

In the case of `O=C1NC(c2ccc(Cl)c(Cl)c2)=C/C1=C\c1ccccc1`, the growth was 84.8% in [1]; 57.7% in assay [2]; 79% in assay [3]; 69.1% in [4]; 18.6% in [5]; 72.1% in [6]. Also, the growth in assay [7] is 79%; in assay [8], 55.1%; in assay [9], 9.12% (active); in assay [10], 65.2%; in assay [11] it was 95.9%; in assay [12] it was 72.6%. The growth in assay [13] was 63.3%; in [14], 69.9%; in [15] it was 65.2%; in [16], 92.3%; in [17], 52.2%; in assay [18] it was 84.7%. Moreover, the results for the growth in [19] and in assay [20] were 98.2% and 90.9%, respectively.
